Inhibition data for 60 compounds are collected here from PubChem BioAssay AID602252 (Broad Institute, 2012).

Molecules are shown by their SMILES. Out of some 300,000 compounds screened, about 2,700 (0.9%) were called active.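 The calls were made as follows: active = mean inhibition of at least 30% with at least half of replicates also reaching 30%; inconclusive = no clear call, values can overlap the other calls; inactive = the rest.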 For the sample, actives were picked, then their nearest neighbours and some compounds at random.

The inhibition is the relative decrease from the control value, in per cent.

The target of this assay is Golgi-associated PDZ and coiled-coil motif-containing protein (Homo sapiens) (UniProt Q9HD26). Nature of the assay: blockade of CAL PDZ-reporter peptide interaction – biochemical, fluorescence polarization, untagged CAL PDZ, HTS, primary screen (AID 602252).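 Also: 0% = DMSO neutral control and 100% = excess unlabeled competitor peptide PRC23.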 Conditions: purified CAL PDZ, TMR-peptide fluorescence polarization, 1 h; at 24.9 µM; stronger effect = higher value.
With `O=C(CCc1ccccc1)Nc1nn[nH]n1`, the inhibition is -4.68% (inactive). In the case of `O=C(Cn1cnc2c(OCc3ccccc3)ncnc21)NCc1nc2ccccc2[nH]1`, the inhibition was 9.79% (inactive). The value for `CCOC(=O)c1c(-c2ccc(-c3ccccc3)cc2)csc1NC(=O)CCC(=O)O` was 39.2% (active); that for `CCCCN(C(=O)CSCc1ccc(C)cc1)c1c(N)n(Cc2ccccc2)c(=O)[nH]c1=O` was -2.71% (inactive); that for `NC(=O)CSc1nnc(NC(=O)c2ccc3ccccc3c2)s1` was -4.05% (inactive). For `O=C(c1cc(COc2cccc(C(F)(F)F)c2)on1)N1CCSCC1`, the inhibition is -4.68% (inactive).

On to `O=C(Cc1ccc(S(=O)(=O)N2CCOCC2)s1)Nc1ccc(Br)c(C(F)(F)F)c1`, for which the inhibition was -2.21% (inactive). The value for `CN(c1ccc(OCC(=O)NC2=NCCS2)cc1)S(=O)(=O)c1ccc(F)cc1` was 81.4% (active); that for `O=C(O)c1cccc(S(=O)(=O)Nc2ccc(O)cc2Sc2nc3ccccc3s2)c1` was -1.01% (inactive); that for `COc1ccc(-c2ccc3c(c2)C2CC3CCN2CCC#N)cc1` (stereo not given) was -7.19% (inactive). Regarding `CCC(=O)Nc1ccc2c(c1)nc(CCN1CCN(c3ccccn3)CC1)n2C`, the inhibition was -15.1% (inactive). Turning to `O=C(COC(=O)C12CC3CC(CC(O)(C3)C1)C2)NC12CC3CC(CC(C3)C1)C2`, the inhibition is -5.51% (inactive). The result for `CCN(CC)S(=O)(=O)c1ccc(N2CCOCC2)c(NC(=O)C(C)Oc2ccc(F)cc2)c1` (stereo not given) reads -9.92% (inactive); that for `CC(C)Cn1cnc2c(SCc3ccc(Cl)cc3)nc(N)nc21`, -5.42% (inactive). With `CN(c1ccc(C(=O)N2CCc3ccccc3C2)cc1)S(C)(=O)=O`, the inhibition was 3.47% (inactive). The result for `Cc1ccccc1NC(=O)CCOc1ccccc1` reads -3.86% (inactive); that for `Cc1ccc(CS(=O)Cc2ccc(C(=O)N3CCOCC3)o2)cc1` (stereo not given), 61.7% (active); that for `Cc1cc(-c2nnc(SCC(=O)Nc3ccc(S(N)(=O)=O)cc3)n2N)n[nH]1`, 2.84% (inactive). The result for `Cc1cccc(C)c1NC(=O)CNC(=O)C1CCCC1` reads -2.92% (inactive). In the case of `COc1ccc(CNC(=O)C2CCN(S(=O)(=O)N3CCOCC3)CC2)cc1`, the inhibition was -1.68% (inactive).

Regarding `O=C(Nc1c(Br)cc2c(c1Br)Cc1cc([N+](=O)[O-])ccc1-2)C(Cl)Cl`, the inhibition is -7.68% (inactive). The result for `COc1ccccc1N(CCOc1ccccc1)S(=O)(=O)c1ccccc1` reads 71% (active); that for `Cc1ccc2[nH]cc(CCNC(=O)c3ccc([N+](=O)[O-])cc3)c2c1`, -3.1% (inactive). For `Cc1ccc(C2(C)NC(=O)N(CC(=O)N3CC(=O)Nc4ccccc43)C2=O)cc1` (stereo not given), the inhibition is -3.12% (inactive). The value for `CCOC(=O)Cc1csc(NC(=O)COc2ccc3c(C)cc(=O)oc3c2)n1` was -3.4% (inactive); that for `O=C(O)c1ccc(NN=CC2=C(N3CCOCC3)/C(=C/c3ccccc3)CC2)cc1` was -3.09% (inactive). The value for `CCN(CC(=O)Nc1cc(Cl)ccc1C)C(=O)CSCc1ccccc1` was -0.344% (inactive); that for `CCn1c(SCC(=O)Nc2ccc(S(=O)(=O)Nc3onc(C)c3C)cc2)nnc1-c1ccccc1` was 30.7% (active).

For the compound `COc1cc(/C=N/N2CCN(c3ccccc3)CC2)ccc1OC(C)=O`, the inhibition is 4.07% (inactive).

In the case of `COc1cc(OC)c(C(=O)NCc2ccc3c(c2)OCO3)cc1OC`, the inhibition is 81% (active). The result for `Cc1cn(C2CC(O)C(CO)O2)c(=O)n(CCCc2ccccc2)c1=O` (stereo not given) reads -2.38% (inactive). The result for `O=C(NCc1nnc(SCC(=O)N2CCCCCC2)o1)c1ccc(F)cc1` reads -2.96% (inactive); that for `O=C(Nc1ccccc1)/C(=C\c1ccco1)NC(=O)c1ccco1`, -6.57% (inactive). The value for `COCCN(C(=O)C(C)N1C(=O)c2ccccc2C1=O)c1c(N)n(CC(C)C)c(=O)[nH]c1=O` (stereo not given) was -19.9% (inactive). As to `Cc1ccc(C(=O)OC(C)CN2CCOCC2)cc1` (stereo not given), the inhibition was 70.2% (active). The result for `O=C1N[C@@H](c2ccccc2)COC(=O)[C@H](Cc2ccc(F)cc2)C/C=C\C[C@@H]1CC(=O)N(CCO)Cc1ccccc1` reads 2.21% (inactive).

Regarding `CN(CCc1ccccc1)C(=O)c1cccc(NC(=O)Cc2cccc(NC(=O)C3CCCN(C(=O)CCc4ccccc4)C3)c2)c1` (stereo not given), the inhibition is -1.89% (inactive). For the compound `Cc1cccc(C=CC(=O)c2ccc(Cl)cc2)c1`, the inhibition is -5.84% (inactive). The value for `O=C(Nc1ccccc1)Oc1cccc2cccnc12` was -4.21% (inactive); that for `C=CCn1c(SCc2ccccc2)nc2c1c(=O)[nH]c(=O)n2C` was -10.1% (inactive); that for `O=[N+]([O-])c1cc(S(=O)(=O)NCCc2ccccn2)ccc1Cl` was 40.3% (active).

`O=C(O)CN(Cc1ccco1)S(=O)(=O)c1ccc(F)cc1`: the inhibition was 41.2% (active). The value for `CCN(CC(=O)NCc1ccc(Cl)cc1)C(=O)c1c(C)noc1C` was -2.21% (inactive); that for `O=C(N[C@H]1C/C=C\C(c2ccc(F)cc2)N(Cc2ccccc2)C(=O)C1)OCC1c2ccccc2-c2ccccc21` (stereo not given in full) was -2.32% (inactive); that for `O=C(Nc1nnc(SCc2c(Cl)cccc2Cl)s1)c1cccc([N+](=O)[O-])c1` was 76.9% (active). Consider `Cc1nn(-c2ccc(F)cc2)c(Cl)c1/C=C(/CCC(=O)O)c1nc2ccccc2s1`, for which the inhibition is -3.19% (inactive).

On to `CCO[C@@H]1OC(C(=O)N2CCOCC2)=C[C@H](C)[C@H]1CCCO`, for which the inhibition is -0.99% (inactive). The result for `O=C(O)c1ccc(/C=N/NC(=S)NCc2ccccc2)cc1` reads -1.3% (inactive). The value for `Cn1cccc1C(=O)N1CCc2ccccc2C1` was 91.2% (active); that for `COc1cccc2c1C(=O)c1c(O)c3c(c(O)c1C2=O)CC(O)(C(C)=NNC(=O)c1ccc(Cl)c(Cl)c1)CC3OC1CC(N)C(O)C(C)O1` (stereo not given) was -11.4% (inactive). Consider `O=C(N/N=C/c1ccc(OCc2ccccc2)cc1)c1ccc(O)cc1`, for which the inhibition is 83.5% (active). For `Cc1ccc(NC(=O)CCC(=O)N2CCC(c3ccccc3)=N2)cc1S(=O)(=O)N1CCCCC1`, the inhibition is -3.11% (inactive). Take `CCCN(CC(=O)NC(=O)NC1CCCCC1)CC(=O)Nc1cc(Cl)ccc1Cl`: the inhibition was -3.68% (inactive). Consider `CN(O)C(=S)c1ccccc1`, for which the inhibition is -3.98% (inactive). For `CCCNC(=O)CCc1c(C)nc2c(c(C)nn2-c2ccccc2)c1C`, the inhibition is -0.965% (inactive). As for `CC(=O)c1cccc(-c2ccc(CN3C(CC(C)C)C(=O)N(Cc4cn(CC5CCCCC5)nn4)CCS3(=O)=O)cc2)c1` (stereo not given), the inhibition is -1.77% (inactive). Turning to `O=C1NCC(Nc2ccccc2)C(=O)N1` (stereo not given), the inhibition is 1.56% (inactive). Regarding `COc1ccc(C(CNC(=O)c2cccc(S(=O)(=O)Nc3ccc(Br)cc3)c2)N(C)C)cc1` (stereo not given), the inhibition is -3.75% (inactive). As for `CC(C)n1cnc2c(NCc3ccccc3)cc(OCC3CCN(C)CC3)cc21`, the inhibition is 3.01% (inactive). The result for `CCNC(=S)Nc1cccc(Cl)c1C` reads -2.42% (inactive).
